Measured values as given in PubChem BioAssay AID1159580 (chemical genetic matrix, 2015).
Out of some 5,500 compounds screened, about 2,000 (36%) were called active. Roughly 18% stayed inconclusive and do not appear here. Some of the results follow. A number with no mark means an inactive call. Cut-off read from the data, not from the text of the source: active = normalized growth mostly below about 0.91 (no sharp cut-off); inconclusive = no clear call, values can overlap the other calls; inactive = mostly above about 0.92.

Assay: chemical genetic growth profiling, strain panel (AID 1159580);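 note: tested at 20 µM; growth read once vehicle control cultures reached saturation at 30 °C; 1 = growth at the plate median or of vehicle wells; lower values mean less growth of the strain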
Conditions: S. cerevisiae deletion strains, growth OD

FC(F)(F)c1ccc(-n2cncn2)nc1
normalized growth (locus YAL013W, strain DEP1, hits give low values): 1.03
normalized growth (locus YBR229C, strain ROT2, hits give low values): 1.01
normalized growth (locus YDL101C, strain DUN1, hits give low values): 1
normalized growth (locus YDR150W, strain NUM1, hits give low values): 0.988
normalized growth (locus YEL061C, strain CIN8, hits give low values): 1.01
normalized growth (locus YGR078C, strain PAC10, hits give low values): 1.01
normalized growth (locus YGR229C, strain SMI1, hits give low values): 1.01
normalized growth (locus YHR030C, strain SLT2, hits give low values): 1.09
normalized growth (locus YHR087W, strain rtc3, hits give low values): 1.02
normalized growth (locus YJL187C, strain SWE1, hits give low values): 1.01
normalized growth (locus YJR043C, strain POL32, hits give low values): 1.02
normalized growth (locus YJR075W, strain HOC1, hits give low values): 0.99
normalized growth (locus YLR039C, strain RIC1, hits give low values): 1.04
normalized growth (locus YLR058C, strain SHM2 (second series), hits give low values): 1
normalized growth (locus YLR085C, strain ARP6, hits give low values): 1.24 [resistant] (active)
normalized growth (locus YLR262C, strain YPT6, hits give low values): 1.01
normalized growth (locus YML094W, strain GIM5, hits give low values): 1.07
normalized growth (locus YMR219W, strain ESC1, hits give low values): 1.01
normalized growth (locus YMR263W, strain SAP30, hits give low values): 1.01
normalized growth (locus YMR307W, strain GAS1, hits give low values): 1.08
normalized growth (locus YNL153C, strain GIM3, hits give low values): 0.996
normalized growth (locus YNL298W, strain CLA4 (second series), hits give low values): 1.07
normalized growth (locus YNL322C, strain KRE1, hits give low values): 1
normalized growth (locus YNR030W, strain Alg12, hits give low values): 1.04
normalized growth (locus YOL006C, strain TOP1, hits give low values): 1.25
normalized growth (locus YPL055C, strain LGE1, hits give low values): 1.07
normalized growth (locus YPL241C, strain CIN2, hits give low values): 1
normalized growth (locus YPR135W, strain CTF4, hits give low values): 1.15
